Screens: PubChem, National Center for Advancing Translational Sciences (NCATS)
Luciferase inh: qHTS Assay for Inhibitors of Firefly Luciferase; Luciferin 4-monooxygenase (Photinus pyralis), P08659; purified firefly luciferase, luminescence, 8 min; Potency, µM (series often up to 57.1 µM), for the others: top-dose activity change, negative = inhibition, actives largely listed as inhibitors; actives 2.2% (n = 72,000); AID 411, 2009; also: % is scaled to controls: 0 for no effect and ±100 for the full control effect; nearly all actives have a fitted effect of over 40% in size
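Substrate buffer containing 10 uM ATP (pH 7.2 imidazole, Mg2+, KCl, detergent, BSA) is dispensed, compound pinned in, then luciferase/luciferin detector mix added. After 8 min at ambient temperature, light output is measured.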
PK Bst: Pyruvate Kinase. AID 361, 2006. Potency, µM. actives 1.2% (n = 51,000). purified pyruvate kinase, luminescence ATP production; ribose 5-phosphate activator present at AC10; in the data active = potency below about 11 µM; inconclusive = mostly about 12 µM to 25 µM;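 the screen sought inhibitors and activators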;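 also: scaled between full activation by ribose 5 phosphate and full inhibition by luteolin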
HEK293 cAMP cs: qHTS Assay for Agonists of the Thyroid Stimulating Hormone Receptor: Activators of Intracellular cAMP Concentrations in Parental HEK 293. actives 2.5% (n = 73,000). parental HEK293 CNG cAMP sensor, membrane potential fluorescence. Potency, µM (top dose mostly 57.1 µM), without a hit: at the top dose activation, most hits filed as activators. AID 938, 2007; also: % of control where 0% means no effect; nearly all actives have a fitted effect of over 55% in size
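Parental HEK 293 cells stably expressing a cAMP-gated CNG channel were loaded with membrane potential dye containing 100 uM RO 20-1724 for 60 min. Compound added for 30 min; depolarization read as fluorescence intensity at 590 nm.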
GBA mod: Glucocerebrosidase. AID 360, 2006. Lysosomal acid glucosylceramidase (Homo sapiens), P04062. actives 1.1% (n = 48,000). purified enzyme, resorufin glucoside fluorescence (screen aimed at inhibitors), 20 min. Potency, µM; in the data active = potency below about 15 µM; inconclusive = mostly about 16 µM to 33 µM;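 also: the screen sought inhibitors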
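Wild-type enzyme at 0.2 nM final in 50mM citric acid/KH2PO4, 10mM sodium taurocholate, 0.01% tween-20, pH 5.9, with resorufin beta-D-glucopyranoside at 30 uM final. Compounds titrated, 20 min at RT, red fluorescence read; AC50 from titration.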
TSHR agonist: qHTS Assay for Agonists of the Thyroid Stimulating Hormone Receptor; HEK293-CNG-TSHR cells (CNG channel as cAMP sensor), membrane potential dye, cAMP; actives 0.48% (n = 73,000); Potency, µM (highest dose often 57.1 µM), without a hit: top-dose activation, actives largely listed as activators; Thyrotropin receptor (Homo sapiens), P16473; active = well fitted activation curve with a large enough effect in the main read-out, with a control signal flat, not every such curve was filed as active; inconclusive = small, poorly fitted or top-dose-only effect, or a change in a side signal; inactive = no such curve, though single readings can be large or run the other way; % of control where 0% means no effect;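 also: the control signal comes from parental cells without the receptor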
Target sequence (P16473 whole entry, looked up): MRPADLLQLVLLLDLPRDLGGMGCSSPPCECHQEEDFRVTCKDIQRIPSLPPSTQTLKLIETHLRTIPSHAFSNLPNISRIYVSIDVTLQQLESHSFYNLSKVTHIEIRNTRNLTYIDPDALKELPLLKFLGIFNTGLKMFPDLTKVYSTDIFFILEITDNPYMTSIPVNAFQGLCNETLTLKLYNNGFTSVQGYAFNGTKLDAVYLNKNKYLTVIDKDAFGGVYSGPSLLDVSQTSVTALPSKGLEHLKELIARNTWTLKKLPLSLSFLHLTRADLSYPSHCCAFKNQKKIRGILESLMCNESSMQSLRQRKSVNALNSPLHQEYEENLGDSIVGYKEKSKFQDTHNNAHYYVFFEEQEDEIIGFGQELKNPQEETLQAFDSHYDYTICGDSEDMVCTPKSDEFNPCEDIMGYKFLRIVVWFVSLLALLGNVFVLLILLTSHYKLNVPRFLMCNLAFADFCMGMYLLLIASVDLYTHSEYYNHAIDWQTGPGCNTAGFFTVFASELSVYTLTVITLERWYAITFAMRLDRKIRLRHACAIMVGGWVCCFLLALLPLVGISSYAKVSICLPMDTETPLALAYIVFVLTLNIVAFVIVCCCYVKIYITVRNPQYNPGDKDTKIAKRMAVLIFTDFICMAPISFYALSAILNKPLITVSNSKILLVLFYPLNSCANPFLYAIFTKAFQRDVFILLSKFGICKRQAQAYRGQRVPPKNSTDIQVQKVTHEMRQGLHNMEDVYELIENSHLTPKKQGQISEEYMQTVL
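HEK 293 cells stably expressing TSHR and a modified CNG channel, with CNG-only parental cells as counterscreen, were preloaded 60 min at room temperature with membrane potential dye containing 100 uM RO 20-1724. Compound exposure was 30 min, and depolarization was read as fluorescence at 590 nm.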
Starred values were filed as active, the others as inactive; i = inactive; ? = inconclusive; nt = no result shown; [ ] = dose if it differs, or a comment. The list is not random: actives were taken first. Their share in the collection is about 5.8%. Unless noted, calls follow the shape of the dose curve; as a rule, active = well fitted curve in the direction sought with a large enough effect; inconclusive = small, poorly fitted or top-dose-only effect, or another doubt; inactive = no such curve, though single readings can be large; an effect the other way counts as inactive or inconclusive. Potency is read from the fitted curve at half-maximal effect.

SMILES	Luciferase inh	PK Bst	HEK293 cAMP cs	GBA mod	TSHR agonist
CCOC(=O)c1cnc2c(-c3ccccc3)cnn2c1N	2.5µM*	2.3*	4%	>77	0%
CCCC[P+](CCCC)(CCCC)Cc1ccc(NC(=O)[C@@H](Cc2ccc3ccccc3c2)NC(=NC2CCCCC2)NC2CCCCC2)cc1	1%	nt	3%	nt	-12%
CCNc1ncc2nc(C)c(=O)n(Cc3cccc(OC)c3)c2n1	0%[11.4 µM]	nt	25%	nt	3%
COc1ccccc1CNc1cc(-c2ccc(C(=O)N(C)C)cc2)ncn1	3%[2.29 µM]	nt	2%	nt	13%
Cc1cccc(/N=C/c2c(O)cc(C)oc2=O)n1	3%	>57	-7%	>77	4%
O=C(COc1ncnc2ccccc12)c1ccc2c(c1)OCCO2	13µM*	nt	-1%	>77	-3%
CCCn1c(NC(=O)c2ccc(Cl)c(S(=O)(=O)N3CCCC3)c2)nc2ccccc21	1%	>57	16µM*	nt	?
O=C1C(Cl)=C(NCCCN2CCOCC2)C(=O)N1CCc1ccccc1	3%	>57	8%	11*	1%
c1ccc2c(c1)nc(Nc1ccc3c(c1)OCO3)c1nnnn12	?	8.6*	14%	>77	6%
CCN(C(=O)Cc1cccs1)c1nnc(-c2cc(OC)c(OC)c(OC)c2)s1	-2%	>57	16%	>77	21%
N=C1Sc2ccccc2C2=NCCCN12	3.2µM*	nt	3%	nt	0%
COC(=O)[C@@]1(Cc2ccc(OC)cc2)[C@H]2c3cc(C(=O)N(C)C)n(Cc4cc(F)c(F)c(F)c4)c3C[C@H]2CN1C(=O)c1ccccc1	nt	nt	4µM*	nt	?
CCN(CC)S(=O)(=O)c1ccc(NC(=O)c2cccc3c2C(=O)N(CCOC)C3)cc1	2%	>57	9%	>77	11%
COC(=O)[C@H]1C[C@@H]1[C@H](NC(C)=O)c1ccccc1	nt	nt	-5%	nt	2%
Cc1ccc(-c2nnc(-c3ccc4ccccc4c3)o2)cc1	-6%[11.4 µM]	nt	?	nt	?
CCC12CCCN3CCC4(C(=C(C(=O)OC)C1)Nc1ccccc14)C32 (stereo not given)	0%	>57	25µM*	>77	?
Clc1ccccc1-c1cncnc1NCc1cccs1	-2%[2.29 µM]	nt	?	nt	?
NCCSCCC(=O)O	1%[11.4 µM]	nt	10%[11.4 µM]	nt	8%[11.4 µM]
COc1ccccc1OCC(=O)Nc1cccc(-c2nc3ccccc3o2)c1	-21%	>57	25µM*	>77	?
CCCC(OC(=O)CN1C(=O)COc2ccccc21)C(=O)NC1CCCC1 (stereo not given)	-4%	>57	0.79µM*	>77	?
CCOC(=O)c1c(C)nc(-c2ccccc2)nc1N	25µM*	i	3%	>77	2%
O=c1c(-c2cccs2)nc2cncnc2n1C1CC1	1%[11.4 µM]	nt	?	nt	?
O=C(c1cc(C(F)(F)F)cc(C(F)(F)F)c1)N1CCC2(CCCN(c3ccncc3)C2)CC1	1%[11.4 µM]	nt	7.9µM*	nt	?
CCNc1ncc2nc(-c3ccc(OC)cc3)c(=O)n(-c3ccc(OC)cc3)c2n1	0%[11.4 µM]	nt	32µM*	nt	?
CCCn1c(SCC(=O)N2CCN(c3ccccc3)CC2)nc2ccccc2c1=O	4%	>57	27%	>77	5µM*
SMILES	Luciferase inh	PK Bst	HEK293 cAMP cs	GBA mod	TSHR agonist
COC(=O)[C@@]1(Cc2ccc(F)cc2)[C@H]2c3cc(C(=O)N(C)C)n(CC4CC4)c3C[C@H]2CN1C(=O)c1ccccc1	nt	nt	6.3µM*	nt	?
O=C(Oc1ccccc1)N1CCC2(CC1)CCN(c1ccccn1)CC2	-2%[11.4 µM]	nt	13µM*	nt	?
Cc1ccc(-c2nnn(CC(=O)N(Cc3cccs3)C(C(=O)NC3CCCC3)c3ccco3)n2)o1 (stereo not given)	3%	>57	13µM*	>77	?
O=C(Nc1ccccn1)c1ccc2ccccc2n1	3.2µM*	9*	?	nt	?
Cc1ccc(-c2nc(-c3nccc4ccccc34)oc2-c2ccccc2)cc1	3.2µM*	nt	7%[11.4 µM]	nt	0%[11.4 µM]
COC(C(C)/C=C/CC(=O)OCCCc1ccccc1)C1CCCCC1 (stereo not given)	nt	nt	11%[11.4 µM]	nt	0%[11.4 µM]
CCN(CC)c1ccc(C2C(C(=O)OCCOC(C)C)=C(C)NC3=C2C(=O)CCC3)cc1 (stereo not given)	0%	nt	-2%	nt	7%
CC(=O)NC(Cc1ccc(F)cc1)C(=O)NC1CCN(c2nnnn2-c2ccccc2)CC1 (stereo not given)	2%	>57	-2%	5.8*	-4%
CCN1CCN(Cc2ccc(NC(=O)Nc3ccccc3)cc2)CC1	13µM*	nt	3%	nt	6%
O=C(Nc1ccc(SC(F)F)cc1)C1=COCCO1	25µM*	i	0%	nt	-3%
CO[C@@H]1/C=C\O[C@]2(C)Oc3c(C)c(O)c4c(O)c(c(CN5CCN(C)CC5)c(O)c4c3C2=O)NC(=O)/C(C)=C\C=C[C@@H](C)[C@@H](O)[C@H](C)[C@@H](O)[C@H](C)[C@H](OC(C)=O)[C@@H]1C	1%[11.4 µM]	nt	10%[11.4 µM]	nt	-3%[11.4 µM]
OCCCSCCO	1%[11.4 µM]	nt	5%[11.4 µM]	nt	-3%[11.4 µM]
N#Cc1nc(-c2ccco2)oc1N1CCc2ccccc2C1	1%	i	25µM*	>77	?
CCN(CC)c1ccc(NC(=O)c2ccc(Br)o2)cc1	10µM*	nt	2%[11.4 µM]	nt	0%[11.4 µM]
Oc1ccc(N2CCN(c3ncnc4sc5c(c34)CCC5)CC2)cc1	0%	nt	2%	>77	nt
COc1cccc(-n2nnc3c(=O)n(Cc4ccc(Br)cc4)cnc32)c1	3%	>57	?	>77	?
O=C(COC(=O)CCOc1ccccc1)NCc1ccco1	2%	>57	-4%	>77	-3%
COc1ccc(OC)c(CCNC(=O)Cn2sc3nc(C)cc(C)c3c2=O)c1	10µM*	nt	-5%	nt	2%
CO[C@@H]1COC(=O)[C@@H](CCSC)NC(=O)C/C=C\[C@@H](C)COC(=O)[C@H](C)NC(=O)C/C=C\[C@H]1C	1%[11.4 µM]	nt	-3%[11.4 µM]	nt	-6%[11.4 µM]
CC(C)OCCCNc1ncnc2c1cnn2-c1ccccc1	4µM*	8.9*	nt	nt	nt
O=C(NCc1cccs1)c1ccc(Cl)s1	4%	>57	6%	>77	nt
CC(C)(C)CC(C)(C)c1cc(O)c(O)c(CN2CCCCC2)c1	-2%[11.4 µM]	nt	2%[11.4 µM]	nt	5%[11.4 µM]
CCOc1ccccc1NC(=O)CSc1ncnc2c1oc1ccccc12	2%	>57	25µM*	?	?
Nc1ccn([C@@H]2CC[C@H](CO)O2)c(=O)n1	9%[25.5 µM]	nt	1%[25.6 µM]	nt	-10%[25.6 µM]
CC(=O)c1c(C)n(-c2ccccc2)c2ccc(OCC(O)CN3CCOCC3)cc12 (stereo not given)	1%	>57	13µM*	?	?
Cc1ccc(OCc2nc(-c3ccccc3)no2)c(C)c1	16µM*	nt	?	nt	?
O=C(Nc1ccc([N+](=O)[O-])cc1Cl)c1cc(Cl)ccc1O	?	nt	0.5µM*	nt	?
COc1cc(C2=NOC(C(=O)N3CCCc4ccccc43)C2)cc(OC)c1OC (stereo not given)	0%	nt	?	>77	?
